High-throughput results (PubChem BioAssay)
Sampled rows, rich in hits. Any-hit rate of the full collection: about 4.7%.
D1 ag: agonists of human D1 dopamine receptor; P21728; 1% of 360,000 active; HEK293 T-REx D1 cells, calcium flux, agonist mode; activation, % at 2 µM; AID 504660; note: 0% is about no effect
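Tetracycline-induced HEK293 TREx D1 cells, force-coupled to calcium signalling, were dye-loaded with a no-wash calcium kit. Compound was pin-added after a 10 s baseline. Fluorescence was read kinetically at 1 cycle/s for 180 s, with calcium rises flagged as agonism.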
D1 antagonist: antagonists of human D1 dopamine receptor. P21728. HEK293 TREx D1 cells, calcium flux, dopamine EC80; hits give low values. activity change, negative = inhibition, % at 10 µM. 3.2% of 360,000 active. AID 504652; in the data active = activity change below about -30%; note: % is set by controls: 0 for no effect and ±100 for the full control effect
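Calcium flux readout: force-coupled, inducible Hek293 Trex D1 line, cells induced overnight at 30 C with tetracycline, dye-loaded 30–90 min at RT. Antagonism scored against EC80 dopamine challenge given 180 s after compound.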
TRHR agonist: agonists of human TRH receptor | P34981 | TRHR cells, calcium flux fluo-8, FDSS agonist mode | activation, % at 2 µM | 0.18% of 360,000 active | AID 493084; note: 0% is about no effect
Target sequence (P34981 whole entry, looked up): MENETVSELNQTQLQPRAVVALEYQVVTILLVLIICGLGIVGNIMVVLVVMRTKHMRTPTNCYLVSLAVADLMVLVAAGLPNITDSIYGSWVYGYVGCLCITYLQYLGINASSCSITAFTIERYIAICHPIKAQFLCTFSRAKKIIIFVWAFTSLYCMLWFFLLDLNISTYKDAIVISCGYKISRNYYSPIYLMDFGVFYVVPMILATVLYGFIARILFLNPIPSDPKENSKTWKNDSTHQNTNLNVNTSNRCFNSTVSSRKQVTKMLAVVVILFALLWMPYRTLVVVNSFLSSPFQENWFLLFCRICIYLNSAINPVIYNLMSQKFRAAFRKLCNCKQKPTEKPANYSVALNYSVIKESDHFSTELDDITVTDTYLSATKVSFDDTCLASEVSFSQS
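In this calcium-flux screen, cells bearing human TRHR are dye-loaded with fluo-8, baselined for 10 cycles, then exposed to library compounds; positive kinetic calcium responses during the agonist phase mark hits, with TRH as control.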
D1 PAM: human D1 dopamine receptor positive modulation; P21728; potentiation, % at 10 µM; AID 504651; 0.036% of 360,000 active; HEK293 TREx D1 cells, calcium flux, dopamine EC20 potentiation; in the data active = potentiation above about 30%; note: 0% is about no effect
TRHR PAM: allosterically enhances the human TRH receptor; P34981; TRHR cells, fluo-8 calcium fluorescence, EC20 TRH enhancement; enhancement, % at 2 µM; 0.66% of 360,000 active; AID 493056; in the data active = enhancement above about 30%; note: 0% is about no effect
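Enhancer read-out: after compound pinning and an initial kinetic agonist-mode read, an EC20 of TRH (10 nM final) was injected and fluo-8 calcium signal (Ex 480/Em 530) followed at 1 s/cycle for 100 cycles in TRHR-expressing cells.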
* = called active by the depositor; . = no result shown; ! = a repeat was not active. Cut-off read from the data, not from the text of the source, unless noted: active = activation above about 30%; inactive = the rest.

SMILES | D1 ag | D1 antagonist | TRHR agonist | D1 PAM | TRHR PAM
O=C(CSc1cccc2cccnc12)N/N=C/c1ccc(F)cc1 | 1.8 | -49.9* | -1.0 | -9.3 | 5.2
CCc1ccccc1NC(=O)Cn1c(=O)n(CCc2ccccc2)c(=O)c2sc3ccccc3c21 | -1.3 | 5.7 | -2.1 | 1.0 | -0.2
COc1ccc(CCNC(=O)c2ccc(CS(=O)(=O)c3ccc(C)cc3)o2)cc1OC | 7.7 | -31.2*! | -0.9 | 0.8 | -6.3
CC1CCCCC1NC(=O)COC(=O)c1c2c(nc3ccccc13)/C(=C/c1ccco1)CC2 (configuration not stated) | 9.7 | -16.7 | 1.7 | -1.9 | -1.5
COCCN(C(=S)Nc1ccccc1C)C(C)c1cccnc1 (configuration not stated) | 2.3 | -4.8 | -1.6 | 0.0 | 15.1
Cc1ccc(-c2nc(Nc3ccc(O)cc3)c3ccccc3n2)cc1 | 0.4 | -23.2 | 1.6 | -6.5 | 2.3
Cc1cccc(NC(=O)c2oc3ccc(S(=O)(=O)N4CCC5(CC4)OCCO5)cc3c2C)c1C | -0.2 | -3.8 | 0.5 | 1.0 | 0.1
COc1ccc(OC)c(NC(=O)C2CCCN(S(=O)(=O)c3ccc4[nH]c(=O)ccc4c3)C2)c1 (configuration not stated) | 0.2 | -0.3 | -0.2 | -2.7 | 4.3
Cn1c(=O)c2c(nc(NCc3ccccc3)n2Cc2ccccc2Cl)n(C)c1=O | -1.7 | -30.3* | -0.1 | -6.5 | 12.4
CC1=C(C(=O)N2CCc3ccccc32)C2(CCC(C)CC2)OC1=O (configuration not stated) | 1.7 | -77.7* | -0.6 | -7.5 | -3.9
CCOC(=O)c1sc(=S)n(C)c1N | 2.4 | -33.4* | -0.5 | -7.0 | 0.6
CC(C(=O)Nc1ccccc1F)N1CCN(C)CC1 (configuration not stated) | 1.0 | -16.3 | -0.6 | -3.2 | 30.3*
COc1cccc(/C=C/C(=O)c2ccc(NS(=O)(=O)c3ccc(C)cc3)cc2)c1 | 2.5 | -59.7* | -0.1 | -4.5 | 4.9
Cc1ccc(NC(=O)c2ccc3oc(=O)c(S(=O)(=O)c4ccccc4)cc3c2)cc1C | 0.3 | -2.5 | 0.3 | 0.3 | -3.6
Fc1ccc(N2CCN(c3nnnn3-c3ccccc3)CC2)cc1 | 0.0 | -39.9* | -0.4 | 2.6 | 2.2
C=C1Cn2c(nnc2-c2ccc(Cl)cc2)S1 | 1.0 | -61.1* | -1.7 | -9.7 | -8.2
CCCCCCOC(=O)C[N+](C)(C)CCOC1CC2CCC1(C)C2(C)C (configuration not stated) | 92.5* | 5.9 | -0.8 | -0.2 | -1.3
Cc1cccc(-c2nnc(-c3cccc(NC(=O)Cc4cccs4)c3)o2)c1 | 4.0 | -40.3* | 0.2 | 0.8 | -6.3
Cc1[nH]nc(SCC(=O)NCc2ccc(F)cc2)c1[N+](=O)[O-] | -0.8 | -39.8* | -0.9 | -6.2 | -8.3
COc1ccccc1CCNC(=O)C(C)Sc1nc(-c2ccccc2)cc(C(F)(F)F)n1 (configuration not stated) | -0.8 | -13.1 | 0.4 | 0.3 | -2.3
CN(CCN1CCOCC1)C(=O)c1cc(COc2ccc(F)c(F)c2)on1 | 2.0 | -11.5 | -0.1 | 0.2 | 3.6
COc1cccc(NC(=O)c2ccc(CN3CCN(c4ccccc4)CC3)cc2)c1 | -0.3 | 6.1 | 0.4 | 1.3 | 2.7
CC1Sc2ccc(S(=O)(=O)N3CCC(C(=O)Nc4cccc(Cl)c4)CC3)cc2NC1=O (configuration not stated) | 6.6 | -22.7 | 0.8 | -2.6 | -6.3
Nc1cnc(-c2ccccc2)nc1Cl | -0.3 | -38.8* | 0.0 | -4.8 | -2.0
CCOC(=O)c1c(NC(=O)CSc2nnc(Cc3ccccc3)o2)sc(C(C)=O)c1C | 0.9 | -35.7* | -1.0 | -9.6 | -1.6
SMILES | D1 ag | D1 antagonist | TRHR agonist | D1 PAM | TRHR PAM
O=C(c1ccc2c(Cl)c3c(nc2c1)CCCC3)N1CCN(c2cccc(Cl)c2)CC1 | 7.3 | -9.0 | -0.5 | 6.2 | 33.2*
Cc1onc(-c2ccccc2)c1C(=O)OCC(=O)Nc1ccc(C#N)cc1 | 9.5 | -31.5* | 0.0 | -2.4 | -7.5
COc1ccccc1NC(=O)CCN1C(=O)C2C3CCC(C3)C2C1=O (configuration not stated) | 1.0 | -78.4* | 0.5 | -6.1 | -1.8
CCCCN(C)CC(O)Cn1cc(/C=C/C(=O)c2ccc(Br)cc2)c2ccccc21 (configuration not stated) | 125.6* | -56.7* | 7.4 | -3.0 | -3.0
CCN(CC)c1ccc(/C=C(\C#N)c2ccccn2)cc1 | 35.4* | -86.6* | 3.4 | -2.0 | 0.4
CC1=C(C(=O)NCc2ccc(Cl)cc2)C2(CCCCCC2)OC1=O | 44.9* | 7.7 | -0.5 | 4.2 | 4.6
O=C(NCCc1nnc2ccc(N3CCCCCC3)nn12)c1ccccc1 | 41.2* | -30.9* | 5.4 | -11.9 | -0.6
CNc1c(NS(=O)(=O)c2ccc(Cl)s2)c(=O)oc2ccccc12 | 3.0 | 11.9 | 1.0 | -5.8 | -6.5
O=C(O)c1ccc2c(c1)C(=O)N(N1C(=O)c3ccccc3C1=O)C2=O | 8.1 | 3.7 | 2.2 | -1.2 | 31.3*
CC(C)c1ccc(NC(=O)NCc2ccccn2)cc1 | 4.1 | -33.9* | 0.2 | 3.5 | -1.6
COc1cc2ccccc2cc1C(=O)OCC(=O)NC1CCS(=O)(=O)C1 (configuration not stated) | 1.6 | -33.5* | -0.3 | -8.1 | -6.6
CCN1CCN(c2cc(C)c3cc(NC(=O)c4cccc(Cl)c4)ccc3n2)CC1 | 4.2 | 6.7 | 0.2 | -0.9 | 5.8
CCc1noc(N)c1C(=O)Nc1ccc(F)c(Cl)c1 | 1.2 | -35.5* | -0.7 | -3.0 | -5.8
Cc1ccc(NS(=O)(=O)c2ccc3c(c2)CCN3C(=O)CCC(=O)O)cc1Cl | 39.6* | -0.4 | 0.1 | -23.8 | 24.9
Cn1cccc1/C=N\NC(=O)C1COc2ccccc2O1 (configuration not stated) | 1.0 | -38.3* | 0.1 | -9.5 | -5.4
COc1ccccc1NS(=O)(=O)c1cccc(C(=O)OCc2nc3ccccc3s2)c1 | 7.8 | -18.2 | 0.7 | -0.7 | -1.9
NC(=O)c1ccc(NCC2COc3ccccc3O2)c([N+](=O)[O-])c1 (configuration not stated) | 7.7 | -37.0* | -0.7 | -9.4 | -1.0
CS(=O)(=O)c1ccc(Cl)c(NC(=O)COC(=O)CNC(=O)c2ccccc2)c1 | 3.7 | 3.5 | 0.2 | -2.4 | -4.8
CCc1noc(-c2ccc(N3CCCCC3)c([N+](=O)[O-])c2)n1 | 6.6 | -0.9 | 0.7 | 0.6 | 0.6
COc1ccc(C2(CNC(=O)C(=O)Nc3ccccc3C)CCCC2)cc1OC | 1.2 | -1.6 | -0.4 | 2.9 | 0.2
COc1cccc(CNC(=O)CCn2nc(C)c3c(C)n(-c4ccccc4)nc3c2=O)c1 | 1.4 | 2.5 | -0.6 | -1.4 | -0.6
Cc1c(CCC(=O)NCc2ccc(F)cc2)c(=O)oc2cc(O)ccc12 | 1.3 | -7.1 | -0.6 | -2.0 | 6.5
CCc1ccc(Nc2nc(-c3cc4cccc(OC)c4oc3=O)c(CC)s2)cc1 | 3.7 | 8.7 | 0.9 | -2.2 | 6.8
CSc1nnc(C)c(/C=C/NOCc2ccc(Cl)cc2)n1 | 1.8 | -12.2 | -1.0 | -2.8 | 4.1
CCCCOCc1cc(CN2CCN(c3cccc(Cl)c3)CC2)c(O)c2ncccc12 | -0.5 | 0.9 | -1.8 | -1.4 | 13.6
COc1cc2[nH]cc(C(=O)NCCc3ccccc3)c(=O)c2cc1OC | -0.2 | -32.2* | -1.4 | -7.5 | 2.5
